# From PubChem BioAssay
# Several values for one entry are separate records, joined by “and”; a condition that tells them apart may be missing. Equal values may be shown once. Activity calls are given as the source filed them.
# How the values were obtained:
# [1] = anti-His antibody binders, primary screen, artefact control for SMM control protein annotation, biochemical, small-molecule microarray, 635 nm fluorescence (AID 1128); conditions: anti-His Alexa647 antibody binding, higher = more signal;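 note: score merges feature fluorescence with signal-to-noise for each printed compound spot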
# [2] = test system: Human papillomavirus type 1a E7 protein (residues 1-88); experiment: HPV1a E7 small-molecule binders, primary screen, biochemical, small-molecule microarray, residues 1-88, 635 nm (AID 1129); conditions: small-molecule microarray binding, fluorescence 635 nm; higher = more signal
# [3] = target: Focal adhesion kinase 1 (Homo sapiens) (UniProt Q05397); experiment: small-molecule microarray binders of FAK, primary screen, biochemical, 635/667 nm fluorescence, BSA, DTT (AID 1130); conditions: PTK2 binding, 635 nm fluorescence, higher = more signal;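 note: composite of spot emission at 667 nm and signal to noise over triplicate slides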
# [4] = test system: Fibrinogen (Alexa647-labelled); experiment: fibrinogen binders on compound microarrays, profiling panel, artefact control for SMM control-protein annotation, biochemical, small-molecule microarray, 635/667 nm fluorescence (AID 1131); conditions: fibrinogen-A647 binding fluorescence, higher = more signal;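 note: z-score merges 667 nm fluorescence with per-spot signal-to-noise over triplicate slides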
# [5] = target: Follistatin (Homo sapiens) (UniProt P19883); experiment: follistatin binders on small-molecule microarrays, primary screen, biochemical, small-molecule microarray, 635/667 nm fluorescence (AID 1132); conditions: FST binding, 635 nm fluorescence, higher = more signal
# [6] = target: Fibroblast growth factor 2 (Homo sapiens) (UniProt P09038); experiment: FGF2 binders on small-molecule microarrays, primary screen, biochemical, small-molecule microarray, 635/667 nm fluorescence (AID 1133); conditions: small-molecule microarray binding, FGF2, fluorescence 635/667; higher = more signal
# [7] = mitochondrial membrane potential change in A549 cells, profiling panel, cell-based, JC-1 fluorescence, basal, 24 h, 100 nL (AID 1138); conditions: higher = more signal;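 note: A549 lung adenocarcinoma cells under basal conditions with no added stimulus; test concentration not given here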
# Lefty1 = Lefty1 binders on small-molecule microarrays, primary screen, biochemical, small-molecule microarray, 635/667 nm fluorescence (AID 1139); conditions: small-molecule microarray binding, fluorescence 635/667; higher = more signal
# [8] = test system: wheat germ agglutinin (Triticum aestivum), Alexa647-labelled; experiment: wheat germ agglutinin binders on compound microarrays, profiling panel, artefact control for SMM control-protein annotation, biochemical, small-molecule microarray, 635/667 nm fluorescence (AID 1140); conditions: WGA-A647 binding, 635 nm fluorescence, higher = more signal;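 note: score merges 667 nm feature emission with signal to noise over triplicate slides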
# [9] = target: Luciferin 4-monooxygenase (Photinus pyralis) (UniProt P08659); experiment: firefly luciferase enzyme inhibitors, primary screen, biochemical, luminescence, purified enzyme, 2006 set (AID 1141); conditions: SteadyGlo luminescence, 30 min, higher = more signal, called active from +8 up or from −8 down;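 note: cell-free assay with purified firefly luciferase at 100 ng per well in PBS; test concentration not given here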
# Sequence of Luciferin 4-monooxygenase (Photinus pyralis) (P08659 whole entry, looked up): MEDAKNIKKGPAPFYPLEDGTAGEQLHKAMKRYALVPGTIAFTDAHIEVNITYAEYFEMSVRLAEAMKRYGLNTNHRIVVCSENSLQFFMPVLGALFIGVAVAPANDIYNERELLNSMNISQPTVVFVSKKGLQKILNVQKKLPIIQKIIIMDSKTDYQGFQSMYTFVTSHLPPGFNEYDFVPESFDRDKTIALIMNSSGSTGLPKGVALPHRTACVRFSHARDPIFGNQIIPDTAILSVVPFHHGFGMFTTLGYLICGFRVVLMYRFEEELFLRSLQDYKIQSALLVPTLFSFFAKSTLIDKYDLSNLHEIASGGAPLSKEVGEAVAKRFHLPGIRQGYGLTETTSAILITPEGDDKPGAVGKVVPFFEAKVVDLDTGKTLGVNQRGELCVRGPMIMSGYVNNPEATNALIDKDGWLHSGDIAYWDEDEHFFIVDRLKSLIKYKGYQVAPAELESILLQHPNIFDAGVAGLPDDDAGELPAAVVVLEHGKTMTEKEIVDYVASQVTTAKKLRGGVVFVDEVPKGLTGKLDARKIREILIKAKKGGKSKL
# Sequence of Focal adhesion kinase 1 (Homo sapiens) (Q05397 whole entry, looked up): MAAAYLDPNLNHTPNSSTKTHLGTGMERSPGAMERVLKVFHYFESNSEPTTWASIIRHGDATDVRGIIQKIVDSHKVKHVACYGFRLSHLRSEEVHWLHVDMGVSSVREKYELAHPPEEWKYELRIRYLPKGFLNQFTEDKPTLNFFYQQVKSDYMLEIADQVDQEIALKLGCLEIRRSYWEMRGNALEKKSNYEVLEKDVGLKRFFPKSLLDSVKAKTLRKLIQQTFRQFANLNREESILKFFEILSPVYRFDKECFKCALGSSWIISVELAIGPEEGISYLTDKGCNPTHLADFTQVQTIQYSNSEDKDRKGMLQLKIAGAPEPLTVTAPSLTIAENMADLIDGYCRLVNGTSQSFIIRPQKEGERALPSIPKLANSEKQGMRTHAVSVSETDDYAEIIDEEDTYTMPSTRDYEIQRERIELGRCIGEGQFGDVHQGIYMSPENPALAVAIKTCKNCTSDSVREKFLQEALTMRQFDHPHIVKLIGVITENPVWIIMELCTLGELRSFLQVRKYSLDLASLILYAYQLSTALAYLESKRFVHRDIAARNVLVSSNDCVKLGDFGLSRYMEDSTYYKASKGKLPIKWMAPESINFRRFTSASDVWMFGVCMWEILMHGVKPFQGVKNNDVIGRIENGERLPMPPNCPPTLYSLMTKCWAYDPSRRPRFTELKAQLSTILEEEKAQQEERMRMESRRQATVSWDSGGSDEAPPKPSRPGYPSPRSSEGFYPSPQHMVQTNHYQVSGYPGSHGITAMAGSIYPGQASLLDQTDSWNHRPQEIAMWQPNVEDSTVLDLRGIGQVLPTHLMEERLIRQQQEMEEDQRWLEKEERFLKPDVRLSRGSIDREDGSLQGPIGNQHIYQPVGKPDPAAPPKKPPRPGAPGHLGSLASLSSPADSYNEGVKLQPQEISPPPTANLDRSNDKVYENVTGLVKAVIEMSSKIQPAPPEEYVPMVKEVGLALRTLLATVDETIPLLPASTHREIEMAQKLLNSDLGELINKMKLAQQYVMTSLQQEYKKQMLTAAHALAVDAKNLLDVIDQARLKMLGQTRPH
# Sequence of Fibroblast growth factor 2 (Homo sapiens) (P09038 whole entry, looked up): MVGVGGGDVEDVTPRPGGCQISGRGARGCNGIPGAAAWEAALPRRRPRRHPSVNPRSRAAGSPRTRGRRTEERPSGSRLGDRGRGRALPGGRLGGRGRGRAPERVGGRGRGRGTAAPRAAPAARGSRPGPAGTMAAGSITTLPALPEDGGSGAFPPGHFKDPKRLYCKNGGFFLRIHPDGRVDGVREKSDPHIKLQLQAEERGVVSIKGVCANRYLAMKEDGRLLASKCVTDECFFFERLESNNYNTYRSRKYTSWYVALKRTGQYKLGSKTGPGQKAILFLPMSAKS
# Sequence of Follistatin (Homo sapiens) (P19883 whole entry, looked up): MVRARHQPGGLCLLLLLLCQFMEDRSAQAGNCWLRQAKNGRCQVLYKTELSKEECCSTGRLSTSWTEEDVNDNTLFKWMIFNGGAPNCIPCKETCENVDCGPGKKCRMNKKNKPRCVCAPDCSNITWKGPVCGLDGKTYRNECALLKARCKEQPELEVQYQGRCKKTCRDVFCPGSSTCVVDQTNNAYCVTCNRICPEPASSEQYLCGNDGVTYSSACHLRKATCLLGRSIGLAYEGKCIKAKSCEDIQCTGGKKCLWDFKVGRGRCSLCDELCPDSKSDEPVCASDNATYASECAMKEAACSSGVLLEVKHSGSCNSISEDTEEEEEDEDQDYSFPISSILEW
Compound,composite z-score [1],composite z-score [2],composite z-score [3],composite z-score [4],composite z-score [5],composite z-score [6],z-score [7],composite z-score (Lefty1),composite z-score [8],z-score [9]
CCOC(=O)NN=C1C[C@@H](O)[C@@H](O)[C@@H]2[C@@H]3C(=O)N(Cc4ccccc4)C(=O)[C@@H]3CC[C@@H]12,0.82,0.561,-0.118,0.669,0.408,0.371,-0.222,0.665,0.0775,0.66 (inactive)
Cc1ccc(S(=O)(=O)N[C@@H]2COC(=O)CC=C[C@@H](C)[C@@H]3C=C[C@H](O)[C@@H](COC(=O)CC=C[C@H]2C)O3)cc1,-0.226 and -0.118,-0.617 and -0.0999,-0.466 and -0.318,-0.656 and 0.267,1.34 and 0.443,1.01 and 0.578,1.78 and -1.7,1.26 and 0.632,-0.113 and -0.0881,-0.92 (inactive) and 1.02 (inactive)
C=CC[C@@H](O)c1ccc(O)c(F)c1,-1.52 and -0.7,-0.762 and -1.07,-0.0427 and -0.9,-0.755 and -1.22,-1.12 and -0.0709,-1.42 and -0.594,-0.933 and 1.15,-1.9 and -0.344,0.106 and -1.3,-0.0615 (inactive) and -1.14 (inactive)
C=CCN(Cc1ccccc1)C(=O)C1N(c2c(Cl)cccc2CO)C(=O)C2C(C(=O)O)C3C=CC21O3 (stereo not given),-1.57 and -1.25,-2.28 and -0.762,-1.12 and -0.942,-1.61 and -1.28,-2.48 and -2.78,-1.21 and -1.62,1.29 and -0.936,-3.16 and -3,-1.9 and -1.22,-1.28 (inactive) and 1.17 (inactive)
COC(=O)C1=C(C)N(Cc2ccccc2)C2=C(C(C)=O)[C@H](c3ccccc3)[C@@](O)(C(=O)OC)C(=O)N2[C@@H]1c1ccccc1,0.313 and -0.605,1.06 and -0.558,0.113 and -0.651,0.963 and 0.0691,0.764 and -0.238,0.745 and 0.282,3.76 and 1.44,0.638 and -0.0574,0.493 and -0.348,-1.12 (inactive) and -2.89 (inactive)
C=C[C@@H](C)[C@@H](O)c1ccc(O)c2ccccc12,-0.46 and 0.408,-1.07 and -0.498,-0.221 and -0.422,-1.54 and 0.509,0.105 and 0.431,-0.162 and -0.329,0.287 and -0.728,-0.863 and -0.286,-1.19 and 0.506,-1.48 (inactive) and -0.181 (inactive)
COC(=O)[C@H](C)NC(=O)CCC1CC(OC(=O)NCCc2ccc(F)cc2)CC2(CCCC(COC(=O)NCCCN3CCCC3=O)O2)O1 (stereo not given in full),0.944,1.17,0.534,0.872,1.03,1.3,-0.498,1.55,0.526,0.824 (inactive)
C[C@@H]1CC[C@H]2C(=O)O[C@H](CN=[N+]=[N-])CN2[C@H]1c1ccc(Br)cc1,0.755 and 0.806,-0.841 and -0.245,0.073 and 0.0778,0.142 and 0.149,0.506 and -0.488,0.0443 and -0.132,0.703 and 0.206,0.212 and 0.0831,-0.276 and -0.0024,0.788 (inactive) and -1.42 (inactive)
CO[C@@H]1COC(=O)CC=C[C@H](C)COC(=O)[C@H](C)NC(=O)CC=C[C@H]1C,0.401,-0.375,-0.0308,-0.607,1.11,1.72,0.521,1.03,-0.587,-0.394 (inactive)
CCN1C(=O)[C@H]2[C@H]3[C@H](O)[C@H](O)CC(=NNC(=O)OCc4ccc(OC)cc4)[C@H]3CC[C@H]2C1=O,0.0442,0.0241,0.0983,0.171,-0.699,-0.623,0.647,0.107,0.77,-0.716 (inactive)
C=CC[C@H](O)c1ccc(OCCO)cc1,0.185 and 0.0367,-1.1 and -1.32,-1.14 and -0.38,-0.0902 and -3.21,0.519 and 0.726,-0.442 and 0.17,-0.441 and 0.564,-0.748 and -0.0547,0.542 and 0.645,-1.15 (inactive) and -1.17 (inactive)
CC(C)=NOCc1ccc(-c2cn([C@@H]3COC[C@H]3O)nn2)cc1,1.03,0.245,-0.115,-0.4,0.218,0.299,0.11,0.402,-0.132,-1.12 (inactive)
COC(=O)[C@@]1(Cc2ccccc2)[C@H]2c3cc(C(=O)N(C)C)n(C[C@H](O)CO)c3C[C@H]2CN1C(=O)c1ccccc1,0.456 and 0.65,0.23 and 0.965,0.805 and 0.641,0.948 and 0.223,-0.342 and 0.453,-0.378 and -0.271,0.207 and 0.034,-0.6 and -0.308,0.877 and -0.0476,0.665 (inactive) and 1.66 (inactive)
C=CCN(CCCC)C(=O)C1N(c2c(Cl)cccc2CO)C(=O)C2C(C(=O)O)C3C=CC21O3 (stereo not given),-1.86 and 1.18,-1.93 and -0.108,-0.983 and 0.896,-1.58 and -2.29,-1.71 and -0.64,-1.09 and -1.49,-1 and -0.998,-2.11 and -0.973,-1.16 and -0.0139,0.758 (inactive) and 1.51 (inactive)
C#CCCCON=C1C[C@@H](O)[C@@H](O)[C@@H]2[C@@H]3C(=O)N(C4CCCCC4)C(=O)[C@@H]3CC[C@H]12,1.31,1.1,0.498,0.962,-0.0195,0.0951,0.83,0.112,0.698,-1.01 (inactive)
CO[C@@H]1C=CCC(=O)N2CCC[C@H]2C(=O)OC[C@H](C)C(=O)OC[C@H]1C,0.761,-0.624,0.0548,-1.04,1.23,0.109,1.54,0.864,0.508,-1.87 (inactive)
C[N+](C)(C)CCCCCCNC(=O)[C@H]1C[C@H]2C(=O)N[C@@H](CCCC[N+](C)(C)C)C(=O)N2[C@H]1c1ccc(O)cc1,-0.389 and 0.368,-0.558 and -0.643,-0.391 and -0.0304,-0.112 and -0.705,1.13 and 1.16,1.52 and 0.18,-1.08 and -0.207,1.56 and 0.452,0.618 and -0.277,1.03 (inactive) and 0.485 (inactive)
C=CCN(Cc1ccccc1)C(=O)C1N(CCCCCCO)C(=O)C2C(C(=O)O)C3C=CC21O3 (stereo not given),0.193 and -0.664,-0.363 and -0.297,0.0147 and -0.339,-0.923 and -1.99,-1.42 and -1.07,-1.88 and -2.94,-0.38 and 0.344,-1.84 and -1.78,-0.834 and -0.785,1.01 (inactive) and 1.33 (inactive)
CCOC(=O)c1ccc(NC(=O)O[C@H]2[C@H](OC(=O)Nc3ccccc3)[C@@H](OC(=O)Nc3ccccc3)[C@@H](OC)O[C@@H]2CO)cc1,2.39 and 2.88,1.26 and 1.28,1.78 and 0.545,1,1.2 and 1.4,0.601 and 1.59,-1.02 and -1.32,0.88 and 1.51,1.32 and 1.12,-0.427 (inactive) and -0.249 (inactive)
